Shown are actives, neighbours in structure and some others; about 19% of the full set was active somewhere.
CHX counter = affects cycloheximide protein synthesis inhibition readout, counter-screen | cell reporter, cycloheximide protein synthesis inhibition counterscreen | max response, % | 300,000 tested, 12% active; in the data active = max response mostly above about 13%, no sharp cut-off; inactive = mostly below about 14%; note: read at 38.3 µM for the half of the compounds with a filed dose; 0% is about no effect
AMA1 RON2 block = inhibitors of Plasmodium falciparum AMA1-RON2 interaction; 360,000 tested, 0.2% active; AID 720542; Potency, µM (doses to about 58.2 µM), for inactives: top-dose activity change, negative = inhibition, most hits filed as inhibitors; AlphaScreen AMA1-biotinylated RON2 peptide binding;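 note: potency is the fitted concentration of half-maximal effect; 0% = vehicle wells and -100% = peptide control; nearly all actives have a fitted effect of over 45% in size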
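AMA1 (3D7) with his tag at 25 nM final met compounds first, then biotinylated RON2 peptide at 25 nM; detection used donor plus acceptor beads, 10 µg/mL apiece, read by AlphaScreen after 30 min at room temperature.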
SARS PLP yeast = blocks SARS-CoV papain-like protease in a yeast assay; S. cerevisiae expressing SARS-CoV PLpro, growth rescue; Potency, µM (highest dose often 32.9 µM), without a hit: at the highest dose activity, positive = growth rescue, hits mostly activators; 330,000 tested, 0.19% active; calls by dose curve; note: potency is the fitted concentration of half-maximal effect; 0% is about no effect; nearly all actives have a fitted effect of over 55% in size
Pf growth 48h = inhibits P. falciparum growth in the first generation, 48 h; AID 504832; P. falciparum luciferase growth in erythrocytes, 48 h; Potency, µM (highest dose often 28.7 µM), for inactives: top-dose activity change, negative = inhibition, usual class: inhibitors; 310,000 tested, 5.9% active; note: potency is the fitted concentration of half-maximal effect; % is set by controls: 0 for no effect and ±100 for the full control effect
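Here the parasites carry a stable luciferase gene and grow inside erythrocytes in Albumax-based RPMI medium with compound for one erythrocytic cycle. Activity is scored as loss of luminescent signal.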
Pf growth 96h = P. falciparum growth inhibition at 96 hours; 320,000 tested, 6.9% active; Potency, µM (highest dose often 28.7 µM), inactives show top-dose activity change, negative = inhibition, usual class: inhibitors; AID 504834; P. falciparum luciferase reporter growth, 96 h; note: potency is the fitted concentration of half-maximal effect; % is set by controls: 0 for no effect and ±100 for the full control effect
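96 h incubation, 37 C, 5% CO2, of luciferase-reporter P. falciparum-infected RBCs (2% hematocrit, 0.05% parasitemia final) with test compounds; endpoint luminescence.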
Shiga toxin inh = Shiga toxin inhibition | 290,000 tested, 9.2% active | inhibition, % at 38.7 µM | Vero cells, Shiga toxin protein synthesis inhibition reporter; in the data active = inhibition mostly above about 28%, no sharp cut-off; inactive = mostly below about 43%; note: 0% is about no effect
* hit, by the source's call; u = inconclusive; x = no result shown; [ ] = remark or other dose. Unless noted, calls come from the whole dose curve; as a rule, active = well fitted curve in the direction sought with a large enough effect; inconclusive = small, poorly fitted or top-dose-only effect, or another doubt; inactive = no such curve, though single readings can be large; an effect the other way counts as inactive or inconclusive.

SMILES	CHX counter	AMA1 RON2 block	SARS PLP yeast	Pf growth 48h	Pf growth 96h	Shiga toxin inh
Cc1c(C)c2cc3c(C)coc3cc2oc1=O	-2	12%	-2%	34%	5.2µM*	-3
CC(C)(C)C(=O)NC(=S)NCc1ccccc1	-7	-13%	-12%	-31%	9.3µM*	-7
O=C(NC(=S)N1CCN(Cc2ccc3c(c2)OCO3)CC1)c1ccc(Cl)cc1	15*	-1%	-7%	-24%	-99%	11
C=C(C)CN=C1NN=C(c2cc(C)n(-c3ccc(C)cc3)c2C)CS1	5	0%	-6%	u	u	-1
O=C(NCc1ccco1)/C(=C/c1ccc(C(F)(F)F)cc1)c1nc2ccccc2[nH]1	59*	63%	5%	-6%	u	12*
O=C(Nc1ccc2nn(-c3ccccc3)nc2c1)c1cccnc1	22*	-4%	-26%	10%	10%	43
O=C(COC(=O)c1c(Cl)cccc1Cl)Nc1cc(Cl)ccc1Oc1ccccc1	5	8%	-1%	13µM*	u	-4
O=C(NCc1ccco1)C(c1ccco1)N(Cc1cccs1)C(=O)Cn1nnc2ccccc21 (stereo unspecified)	19*	11%	u	u	-11%	52*
O=C(Nc1cccc(Cl)c1)Nc1nnc([C@@H]2C[C@H](O)[C@@H](CO)O2)s1	x	4%	x	x	x	x
Cc1ccc(-c2nn(CC(=O)NN3CCOCC3)c(=O)c3ccccc23)cc1	-1	2%	0%	26%	19%	8
COc1ccc(S(=O)(=O)NNC(=O)c2csc(-n3nc(C)cc3C(F)(F)F)n2)cc1	-3	-1%	4%	-6%	x	33
CCOC(=O)c1c(C)[nH]c2ccc(O)cc12	-2	-9%	0%	x	u	-3
O=C(c1ccccc1)N1CCN(c2ncnc3c2cnn3-c2ccccc2)CC1	14	0%	-1%	u	-26%	17
COc1ccc(CNC(=O)C(c2ccco2)N(C(=O)c2ccccn2)c2ccccc2)cc1 (stereo unspecified)	38*	-6%	0%	102%	u	84*
Cc1cc(Nc2c(C)n(C)n(-c3ccccc3)c2=O)c2ccccc2n1	-6	20%	9%	-4%	-16%	18
NC(=O)C1CCN(C(=O)CSc2nc3ccccc3[nH]2)CC1	10	-2%	-10%	x	12%	-6
CCC(C)n1c(SCC(=O)Nc2cc(C)on2)nc2ccccc2c1=O (stereo unspecified)	-2	-3%	-1%	u	u	-16
Oc1ccc(Nc2nc(-c3ccc4ccccc4c3)cs2)cc1	49*	x	-17%	x	u	121*
CCOC(=O)CCc1nc2ccccc2[nH]1	0	1%	2%	x	x	39
Cc1ccc(-c2cc(-c3ccccc3)no2)c(O)c1	43*	-4%[11.6 µM]	8%	u	u	0
Cc1c(C(=O)NCc2cccnc2)oc2ccc(S(=O)(=O)N3CCCCCC3)cc12	-2	-1%	-2%	9.3µM*	7%	-11
Cc1sc2nc(-c3ccccn3)[nH]c(=O)c2c1-c1ccccc1	71*	65%	-3%	1.5µM*	u	114*
COc1ccccc1-c1csc(NC(=O)c2ccc(N3C(=O)CCC3=O)cc2)n1	6	1%	0%	u	u	20
Cc1ccc(NC(=S)N2CCCC(O)C2)cc1 (stereo unspecified)	20*	0%	-9%	55%	73%	69*
Cc1ccc(C(=O)N2N=C(c3ccc(Br)cc3)CC2c2ccccc2O)cc1 (stereo unspecified)	13*	-7%	1%	u	10µM*	6
SMILES	CHX counter	AMA1 RON2 block	SARS PLP yeast	Pf growth 48h	Pf growth 96h	Shiga toxin inh
COc1ccc(/C=C/C(=O)NC(=S)N2CCN(c3ccccn3)CC2)cc1	19*	3%	-1%	7%	18%	56*
Cc1sc2ccccc2[n+]1CC(=O)c1ccccc1	-3	-25%	0%	72%	-1%	x
COc1ccc(OC)c(NC(=O)c2ccc(CN3CCc4ccccc4C3)cc2)c1	-2	-16%	-2%	x	-28%	-6
Cn1c(CN2CCCCC2)nc2cc(NC(=O)c3ccc(F)cc3)ccc21	34*	53%	0%	25%	u	24
CC(=O)c1ccc(NC(=O)c2ccc(NC(=O)CCS(=O)(=O)c3cccs3)cc2)cc1	18*	4%	23%	73%	216%	192*
O=C(NC1CCCCC1)c1cc2c(cc1Cl)N1CCCCCC1=NS2(=O)=O	x	27%	4%	u	u	x
COc1ccc(-c2nc(NC(=O)CSCCO)sc2C)cc1	24	-2%	1%	-6%	u	70*
COCCn1c(SCC(=O)N2CC(C)OC(C)C2)nc2c([nH]c3ccccc32)c1=O (stereo unspecified)	-2	5%	-1%	u	u	5
Cc1ccccc1N(C(=O)Cn1nnc2ccccc21)C(C(=O)NCc1ccco1)c1ccncc1 (stereo unspecified)	-4	1%	1%	u	x	22
CCSc1nnc2ccc(-c3ccc(C)cc3)nn12	26*	9%	-22%	-6%	1%	34
CSCC[C@@H](CO)NC(=O)[C@H]1O[C@@H](n2ccc(=O)[nH]c2=O)[C@H](O)[C@@H]1O	x	15%	x	x	x	x
Cc1ccc(Cc2nc(-c3ccncc3)no2)cc1	14	-10%	-1%	4%	-37%[1.15 µM]	54*
O=S(=O)(NCc1ccc(Cl)cc1)c1cccc2cccnc12	9	0%	-1%	7%	16%	19
COc1ccc(N2CCN(c3nc4ccccn4c(=O)c3/C=C(\C#N)S(=O)(=O)c3ccccc3)CC2)cc1	-3	-10%	2%	-27%	u	-1
c1cc(C(c2nnnn2C2CCCCC2)N2CCN3CCCC3C2)ccn1 (stereo unspecified)	-2	1%	-6%	u	18%	14
Cc1cc(NC(=O)CSc2ccc3nnc(-c4cccs4)n3n2)no1	-2	1%	0%	x	2.3µM*	22
CCOC(=O)C1=C(C)NC(SCC(N)=O)=C(C#N)C1c1cccs1 (stereo unspecified)	-2	-9%	-3%	u	-11%	-14
O=C(Nc1ccc(Cl)cc1)C1=Cc2cc(Cl)ccc2OC1	1	-19%	2%	-3%	x	-12
